High-throughput results: PubChem BioAssay, several laboratories
MazF activator: MazEF (E. coli) toxin RNase activation. 350,000 compounds, 0.32% hits. P0AE70. FAM/BHQ RNA-DNA oligo cleavage fluorescence, 5 h. AID 504720. activation, % at 20 µM; in the data active means activation above about 50%
Target sequence (P0AE70 whole entry, looked up): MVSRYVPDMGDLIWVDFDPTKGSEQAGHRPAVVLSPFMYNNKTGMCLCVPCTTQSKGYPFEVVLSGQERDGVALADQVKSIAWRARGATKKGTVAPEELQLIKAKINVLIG
SARS 3CLpro inh: SARS-CoV 3CLpro protease inhibition; P0C6X7; 290,000 compounds, 0.14% hits; recombinant SARS-CoV 3CLpro, quenched FRET peptide cleavage; inhibition, % at 6 µM; AID 1706; in the data active means inhibition above about 12%
Y pestis TopoI: inhibitors of Yersinia pestis topoisomerase I | 360,000 compounds, 0.064% hits | activity, % at 10 µM | Y. pestis Topo-I cleavage product accumulation, plate reader | AID 504884; in the data active means activity above about 50%, passing the limit was not always enough
Mtb BioA inh: inhibitors of Mycobacterium tuberculosis BioA enzyme; purified M. tuberculosis BioA enzyme, plate reader; inhibition, % at 9.99 µM; 360,000 compounds, 0.096% hits; AID 602481; in the data active means inhibition above about 40%
PfHsp40 rescue: restores yeast growth despite PfHsp40 toxicity | AID 504582 | growth rescue, % at 12.5 µM | S. cerevisiae expressing PfHsp40, growth rescue, ATP luminescence | 340,000 compounds, 0.68% hits; in the data active means growth rescue above about 28%, passing the limit was not always enough;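 further: yeast W303a lacking pdr1 and pdr3 grown in galactose medium; growth measured after three days at 30 °C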
BJeLR lethal: BJeLR cell viability loss | BJeLR (HRASV12) viability, CellTiter-Glo ATP luminescence, 48 h | inhibition, % (no concentration beside the values) | 300,000 compounds, 0.17% hits | AID 1554; in the data active means inhibition above about 50%
An asterisk follows results filed as active; u = inconclusive; x = no result given; + = active, no number. Rows were chosen to be rich in hits. Some 1.1% of all compounds tested hit in one or more screens of this group.

SMILES	MazF activator	SARS 3CLpro inh	Y pestis TopoI	Mtb BioA inh	PfHsp40 rescue	BJeLR lethal
O=Cc1cc(N=Nc2cccc(C(=O)O)c2)ccc1O	-1.4	3.5	-3.8	x	u	20.3
C/C=C/c1ccc2c(c1)O[C@@H](CN(C)CC1CCCC1)[C@H](C)CN([C@H](C)CO)S2(=O)=O	x	x	x	-3.6	x	x
CN(C)CCCNC(=O)C[C@H]1CC[C@@H]2[C@H](COc3ccc(NC(=O)c4ccccc4F)cc3C(=O)N2C)O1	x	x	x	2.3	x	x
COCCNC(=O)/C(C#N)=C1\N=C(NC(=O)c2ccco2)c2ccccc21	7.6	x	-9.7	-0.5	x	x
C[C@@H]1CN([C@H](C)CO)C(=O)c2cc(NC(=O)NC3CCCCC3)ccc2O[C@@H](C)CCCCO[C@@H]1CN(C)Cc1ccc2c(c1)OCO2	x	x	x	-0.1	x	x
Cc1ccc(CC(=O)Nc2nc3ccccc3s2)cc1	-6.9	5.2	-5.8	-2.0	3.8	11.6
OCCCn1c(C2CCCN2c2nc(-c3ccc(F)cc3)cs2)nc2cc(C(F)(F)F)ccc21 (stereo not drawn)	-16.8	x	8.2	4.8	145.2*	-9.6
CN(/N=C/c1ccc(N(C)C)cc1)C1=NS(=O)(=O)c2ccccc21	+	2.9	3.9	-2.5	0.8	31.1
C[C@@H]1CCCCO[C@@H](CN(C)C(=O)Nc2ccc(C(F)(F)F)cc2)[C@@H](C)CN([C@H](C)CO)C(=O)c2cc(NC(=O)C3CCCCC3)ccc2O1	x	x	x	-2.8	x	x
COc1ccc(CN(C)C[C@@H]2OCCCC[C@@H](C)Oc3ccc(NC(=O)Nc4ccc(F)cc4)cc3C(=O)N([C@@H](C)CO)C[C@H]2C)cc1	x	x	x	-1.3	x	x
O=C(NCCn1cc(SCc2ccccc2)c2ccccc21)c1ccccc1F	-5.3	1.0	50.2*	-0.4	0.3	1.9
Cc1cccc(N(C(=O)CNC(=O)c2ccco2)C(C(=O)NC2CCCCC2)c2cccnc2)c1 (stereo not drawn)	1.2	2.2	1.3	-0.8	0.7	-7.1
COc1cccc(CNC(=O)Cc2ccc(-c3ccccc3)cc2)c1	-18.7	1.3	24.7	-1.7	3.4	7.8
C#CCOCCOCCOCCNc1nc(N2CCN(C(=O)CCCCCCCCCCNC(=O)[C@H]([C@@H](C)CC)n3cc(CCCCCN)nn3)CC2)nc(N2CCN(C(=O)CCCCCCCCCCNC(=O)[C@H]([C@@H](C)CC)n3cc(CCCCN=C(N)N)nn3)CC2)n1	x	x	104.9*	-1.7	69.0*	x
COc1ccc(NS(=O)(=O)c2ccc3c(c2)Cc2ccccc2-3)cn1	6.2	0.8	24.0	x	28.3*	1.1
Cc1ccc(S(=O)(=O)/N=C2/C=C(Sc3ncn[nH]3)C(=O)c3ccccc32)cc1	-28.1	10.1	-9.9	-1.4	119.2*	x
COc1ccc(CC(=O)Oc2ccc(C)cc2C)cc1	-6.9	0.1	6.5	-1.0	0.7	-6.0
O=C(NCc1cccnc1)c1c(O)c2cccc3c2n(c1=O)CCC3	-29.6	-1.1	3.7	x	60.1*	6.7
CNC[C@H]1Oc2ccc(NS(=O)(=O)c3ccc(Cl)cc3)cc2C(=O)N([C@@H](C)CO)C[C@H]1C	x	x	x	-2.3	x	x
Cc1csc2nc(CCNS(=O)(=O)c3ccc4c(c3)OCCO4)cn12	-1.0	-1.6	3.2	-0.1	-1.4	4.8
CC1=NNC(=O)/C1=C\c1cn(-c2ccccc2)nc1-c1cccs1	0.8	-2.5	-3.8	x	-0.7	55.7*
COc1ccccc1-c1cn(CC[C@H]2CC[C@@H](NC(=O)c3cnccn3)[C@H](CO)O2)nn1	x	x	x	10.2	x	x
CCOC(=O)c1cnc(-n2nc(C)cc2C)nc1NC	8.3	-1.0	7.6	-1.0	0.4	6.4
C[C@H](CO)N1C[C@H](C)[C@@H](CN(C)S(=O)(=O)c2ccc(Cl)cc2)Oc2ccc(NS(=O)(=O)c3ccc(Cl)cc3)cc2CC1=O	x	x	x	3.1	x	x
Cc1ccc[n+](-c2nc([O-])sc2C=O)c1	69.0*	-3.0	-7.6	x	-0.5	x
O=C(O)c1ccc(N/N=C/c2c(F)cccc2Cl)cc1	4.1	1.9	4.3	1.9	106.1*	-0.1
CC1=CCC[C@@H]2[C@@](C)(CC/C(C)=C/C(=O)O)[C@H](C)CC[C@@]12C	-0.7	-2.1	21.2	2.6	58.4*	5.7
COc1ccc(-c2sc3ccc(OC)cc3c2C#CCCO)cc1	-12.3	-3.5	-1.6	-1.5	46.2*	-0.1
OC(CNCCC1C=Nc2ccccc21)Cn1c2ccc(Cl)cc2c2cc(Cl)ccc21 (stereo not drawn)	-27.2	-1.6	-16.2	0.0	-0.3	105.3*
CCOC(=O)C1(C(C)(C)CC)CC(CSc2nc3ccccc3[nH]2)OC1=O (stereo not drawn)	-0.2	-0.7	48.1	1.1	69.2*	-16.6
